In PubChem BioAssay AID1159580 (chemical genetic matrix, 2015):
Values joined by “and” are separate entries in the source; they are usually repeats but may differ in a detail not shown here. Identical values can stand only once. Among all 5,500 compounds or so, about 2,000 (36%) were called active. Inconclusive results (about 18%) are left out. No stated cut-off is given here; in the data, active means normalized growth mostly below about 0.91 (no sharp cut-off); inconclusive means no clear call, values can overlap the other calls; inactive means mostly above about 0.92. Some of the results follow.

Assay: chemical genetic growth profiling, strain panel (AID 1159580);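 further: tested at 20 µM; growth read once vehicle control cultures reached saturation at 30 °C; 1 = growth at the plate median or of vehicle wells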
Settings: S. cerevisiae deletion strains, growth OD

Measured: normalized growth

Nc1ccc(S(=O)(=O)Nc2ncccn2)cc1
inactive: locus YAL013W, strain DEP1, stronger effect = lower value 0.982 | locus YAL021C, strain ccr4, stronger effect = lower value 0.968 | locus YAL026C, strain drs2, stronger effect = lower value 0.986 | locus YAL030W, strain snc1, stronger effect = lower value 0.994 | locus YBL061C, strain skt5, stronger effect = lower value 0.985 | locus YBR009C, strain hhf1, stronger effect = lower value 0.986 | locus YBR021W, strain FUR4, stronger effect = lower value 0.992 | locus YBR023C, strain chs3, stronger effect = lower value 0.993 | locus YBR171W, strain sec66, stronger effect = lower value 0.973 | locus YBR229C, strain ROT2, stronger effect = lower value 0.96 | locus YBR231C, strain swc5, stronger effect = lower value 1.02 | locus YBR279W, strain paf1, stronger effect = lower value 0.995 | locus YCL011C, strain gbp2, stronger effect = lower value 0.957 | locus YCL016C, strain dcc1, stronger effect = lower value 1.01 | locus YCL029C, strain bik1, stronger effect = lower value 0.991 | locus YCL069W, strain vba3, stronger effect = lower value 0.954 | locus YCR088W, strain abp1, stronger effect = lower value 0.976 | locus YDL005C, strain med2, stronger effect = lower value 0.985 | locus YDL035C, strain GPR1, stronger effect = lower value 0.979 | locus YDL040C, strain nat1, stronger effect = lower value 0.971 | locus YDL074C, strain BRE1, stronger effect = lower value 0.969 | locus YDL101C, strain DUN1, stronger effect = lower value 0.981 | locus YDL134C, strain PPH21, stronger effect = lower value 0.999 | locus YDL185W, strain tfp1, stronger effect = lower value 0.988 | locus YDL192W, strain arf1, stronger effect = lower value 1 | locus YDR001C, strain nth1, stronger effect = lower value 0.965 | locus YDR069C, strain doa4, stronger effect = lower value 0.97 | locus YDR101C, strain arx1, stronger effect = lower value 1.01 | locus YDR137W, strain rgp1, stronger effect = lower value 0.964 | locus YDR150W, strain NUM1, stronger effect = lower value 0.985 | locus YDR159W, strain sac3, stronger effect = lower value 0.955 | locus YDR162C, strain NBP2, stronger effect = lower value 0.996 | locus YDR195W, strain ref2 0.956 | locus YDR297W, strain sur2, stronger effect = lower value 0.975 | locus YDR318W, strain mcm21, stronger effect = lower value 1 | locus YDR334W, strain swr1, stronger effect = lower value 0.935 | locus YDR335W, strain msn5, stronger effect = lower value 0.988 | locus YDR388W, stronger effect = lower value 0.994 | locus YDR392W, strain spt3, stronger effect = lower value 1 | locus YDR502C, strain sam2, stronger effect = lower value 1.01 | locus YEL003W, strain gim4, stronger effect = lower value 0.991 | locus YEL037C, strain rad23, stronger effect = lower value 0.967 | locus YEL061C, strain CIN8 (second series), stronger effect = lower value 0.967 | locus YEL061C, strain CIN8, stronger effect = lower value 0.988 | locus YER015W, strain faa2, stronger effect = lower value 0.994 | locus YER016W, strain bim1, stronger effect = lower value 0.968 | locus YER110C, stronger effect = lower value 0.968 | locus YER111C, strain swi4, stronger effect = lower value 1 | locus YER155C, strain BEM2 (second series), stronger effect = lower value 0.989 | locus YER155C, strain BEM2, stronger effect = lower value 0.991 | locus YER167W, strain BCK2, stronger effect = lower value 0.99 | locus YFR010W, strain ubp6, stronger effect = lower value 0.941 | locus YGL078C, strain dbp3, stronger effect = lower value 1 | locus YGL086W, strain mad1, stronger effect = lower value 0.997 | locus YGL167C, strain pmr1, stronger effect = lower value 0.976 | locus YGL173C, strain kem1, stronger effect = lower value 0.994 | locus YGL227W, strain vid30, stronger effect = lower value 0.995 | locus YGL240W, strain doc1, stronger effect = lower value 0.986 | locus YGL248W, strain PDE1, stronger effect = lower value 0.978 | locus YGL253W, strain hxk2, stronger effect = lower value 0.923 | locus YGR078C, strain PAC10, stronger effect = lower value 0.986 | locus YGR135W, strain pre9, stronger effect = lower value 0.997 | locus YGR252W, strain gcn5, stronger effect = lower value 0.957 | locus YHR013C, strain ard1, stronger effect = lower value 0.984 | locus YHR027C, strain rpn1, stronger effect = lower value 0.988 | locus YHR030C, strain SLT2, stronger effect = lower value 0.999 and 0.97 | locus YHR079C, strain IRE1 (second series), stronger effect = lower value 1 | locus YHR079C, strain IRE1, stronger effect = lower value 0.979 | locus YHR094C, strain hxt1, stronger effect = lower value 0.994 | locus YHR129C, strain ARP1, stronger effect = lower value 0.987 | locus YHR142W, strain chs7, stronger effect = lower value 0.984 | locus YHR200W, strain rpn10, stronger effect = lower value 0.992 | locus YIL066C, strain RNR3, stronger effect = lower value 0.984 | locus YIL073C, strain SPO22, stronger effect = lower value 1.02 | locus YIL125W, strain kgd1, stronger effect = lower value 0.995 | locus YIR030C, strain dcg1, stronger effect = lower value 0.997 | locus YJL092W, strain hpr5, stronger effect = lower value 0.974 | locus YJL095W, strain BCK1 (second series), stronger effect = lower value 0.995 | locus YJL095W, strain BCK1, stronger effect = lower value 0.994 and 0.979 | locus YJL115W, strain asf1, stronger effect = lower value 0.97 | locus YJL129C, strain trk1, stronger effect = lower value 0.984 | locus YJL134W, strain LCB3, stronger effect = lower value 0.993 | locus YJL154C, strain vps35, stronger effect = lower value 0.969 | locus YJL164C, strain tpk1, stronger effect = lower value 0.992 | locus YJL166W, strain qcr8, stronger effect = lower value 0.936 | locus YJL168C, strain set2, stronger effect = lower value 0.992 | locus YJL187C, strain SWE1 (second series), stronger effect = lower value 0.986 | locus YJL187C, strain SWE1, stronger effect = lower value 0.974 | locus YJR043C, strain POL32, stronger effect = lower value 1.01
